# Measured values published in PubChem BioAssay AID2283105 (EPA ToxCast).
# Activity calls are given as the source filed them. Rule for the calls: active = hit-call score of the fitted dose curve at least 0.9, where 1 is the maximum; inactive = score below 0.9.
# Target: human CYP2E1, CYP2E1 (gene 1571) (UniProt P05181)
# Assay: NVS_ADME_hCYP2E1: NovaScreen (NVS) CYP450-related Enzyme Activity (ADME) Assay for human CYP2E1
# Description: NVS_ADME_hCYP2E1 is a biochemical, single-readout assay that uses extracted gene-proteins in a cell-free assay. Measurements were taken 0.5 hour after chemical dosing in a 96-well plate.NVS_ADME_hCYP2E1 is one of one assay component(s) measured or calculated from the NVS_ADME_hCYP2E1 assay. It is designed to make measurements of enzyme activity, a form of enzyme reporter, as detected with fluorescence intensity signals by Fluorescence technology.Data from the assay component NVS_ADME_hCYP2E1 was analyzed into 1 assay endpoint. This assay endpoint, NVS_ADME_hCYP2E1, was analyzed in the positive analysis fitting direction relative to Acetonitrile as the negative control and baseline of activity. Using a type of enzyme reporter, loss-of-signal activity can be used to understand changes in the enzymatic activity as they relate to the gene CYP2E1. Furthermore, this assay endpoint can be referred to as a primary readout, because this assay has produced multiple assay endpoints where this one serves a enzymatic activity function. To generalize the intended target to other relatable targets, this assay endpoint is annotated to the cyp intended target family, where the subfamily is xenobiotic metabolism.
# Binding assays used specific radioligands (tritiated, iodinated) with non-radioactive competitive displacement ligands in agonist or antagonist protocols (as indicated) and various reference compounds and inhibitors to titrate specific binding to receptors and transporters. Most enzyme assays (CYPs, kinases, phosphatases, proteases, HDACs) used recombinant protein and specific substrates (fluorescence mostly, some colorimetric and radioactive) and inhibitors, followed by a biochemical separation of substrate and product. All assays for the biochemical HTS were initially run in duplicate at a single concentration (10 uM for CYP450 assays and 25 uM for all others). Assay-chemical combinations meeting a pre-defined threshold (e.g., 30% inhibition and other criteria defined below) were then run in singleton concentration-response format with maximum concentration of 20 uM for CYPs and 50 uM for all others. Each assay was run with positive and negative controls, and concurrent controls on every plate. The follow-up (secondary) screen tested active chemical-pairs in concentration series, as well as a few additional assays not tested in the primary screen, some selected negative inactives, and several cases re-run in the concentration series for confirmatory purposes.
# Sequence of human CYP2E1, CYP2E1 (gene 1571) (P05181 whole entry, looked up): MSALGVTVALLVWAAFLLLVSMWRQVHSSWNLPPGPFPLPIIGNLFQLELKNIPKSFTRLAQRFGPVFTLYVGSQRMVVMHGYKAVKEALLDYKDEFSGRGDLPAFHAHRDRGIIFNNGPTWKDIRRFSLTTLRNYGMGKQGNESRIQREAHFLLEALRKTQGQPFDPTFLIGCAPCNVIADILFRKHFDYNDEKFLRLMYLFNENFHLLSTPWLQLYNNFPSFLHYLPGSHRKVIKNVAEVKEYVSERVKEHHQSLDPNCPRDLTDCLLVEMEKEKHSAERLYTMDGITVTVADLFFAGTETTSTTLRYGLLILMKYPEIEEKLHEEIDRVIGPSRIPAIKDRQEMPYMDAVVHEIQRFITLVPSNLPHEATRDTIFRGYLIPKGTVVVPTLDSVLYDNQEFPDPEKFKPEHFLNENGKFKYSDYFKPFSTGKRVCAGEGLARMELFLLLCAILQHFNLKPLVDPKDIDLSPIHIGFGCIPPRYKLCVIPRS
SMILES,AC50,outcome
CCC(=NOC/C=C/Cl)C1=C(O)CC(C2CCOCC2)CC1=O (configuration not stated),3500 nM (active),
CC(C)NC(=O)N1CC(=O)N(c2cc(Cl)cc(Cl)c2)C1=O,,inactive
FC(F)C(F)(F)OCC(Cn1cncn1)c1ccc(Cl)cc1Cl (configuration not stated),,inactive
COP(=S)(OC)Oc1ccc([N+](=O)[O-])cc1,,inactive
CC[C@H](C)[C@H]1O[C@]2(C=C[C@@H]1C)C[C@@H]1C[C@@H](C/C=C(\C)[C@@H](O[C@H]3C[C@H](OC)[C@@H](O[C@H]4C[C@H](OC)[C@@H](NC)[C@H](C)O4)[C@H](C)O3)[C@@H](C)/C=C/C=C3\CO[C@@H]4[C@H](O)C(C)=C[C@@H](C(=O)O1)[C@]34O)O2,551 nM (active),
COP(=S)(OC)SCn1nnc2ccccc2c1=O,,inactive
N#CSCSC#N,,inactive
CC(C)(C)C(O)C(Oc1ccc(Cl)cc1)n1cncn1 (configuration not stated),604 nM (active),
COc1nn(CSP(=S)(OC)OC)c(=O)s1,,inactive
COP(=S)(OC)Oc1ccc([N+](=O)[O-])c(C)c1,319 nM (active),
CCCN(CCOc1c(Cl)cc(Cl)cc1Cl)C(=O)n1ccnc1,486 nM (active),
N#Cc1c[nH]cc1-c1cccc2c1OC(F)(F)O2,,inactive
